Experimental data from PubChem BioAssay (NCI).
About 83,000 compounds went through this panel and 20% of them were active in at least one assay; those are over-represented in the sample as a whole.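 Treatment: one concentration, 48 hours, 96-well format. Scoring: percent growth, with anything below 10 considered active.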 Activity calls are given as the source filed them.

Key:
Assay in all cases: NCI-60 one-dose screen, 48 h (100 = growth as untreated, 0 = no growth, -100 = all killed)
Details in all cases: 10 µM
BT-549 breast = system: BT-549 breast
MDA-MB-435 melanoma = system: MDA-MB-435 melanoma
SW-620 colon = system: SW-620 colon
MCF7 breast = system: MCF7 breast
HCT-116 colon = system: HCT-116 colon
HCC-2998 colon = system: HCC-2998 colon
KM12 colon = system: KM12 colon

Measured: growth

Cc1cccc2c(NCCN(C)C)c3cccc(C(=O)NCCN(C)C)c3nc12
inactive: BT-549 breast 18.2%
active: MDA-MB-435 melanoma 8.12% | SW-620 colon 4.11% | MCF7 breast 2.67% | HCT-116 colon 8.86% | HCC-2998 colon -22.8% | KM12 colon -27.6%

NC1=NC(=O)C(c2ccccc2)(c2ccccc2)S1
inactive: BT-549 breast 118% | MDA-MB-435 melanoma 121% | SW-620 colon 108% | MCF7 breast 105% | HCT-116 colon 106% | HCC-2998 colon 108% | KM12 colon 107%

Oc1[nH]c2ccc(Cl)cc2c1/C=c1/ccc2c(c1)N=C(c1cccs1)N=2
inactive: BT-549 breast 57.4% | MDA-MB-435 melanoma 39% | SW-620 colon 85.9% | MCF7 breast 10.1% | HCT-116 colon 52.9% | HCC-2998 colon 88.6% | KM12 colon 58%

CCCCOc1ccc(NC(=O)Nc2nnc(C)s2)cc1
inactive: BT-549 breast 110% | MDA-MB-435 melanoma 101% | SW-620 colon 111% | MCF7 breast 88.1% | HCT-116 colon 94.9% | HCC-2998 colon 93.2% | KM12 colon 103%

O=C(N/N=C/c1ccccc1O)C(O)(c1ccccc1)c1ccccc1
active: HCT-116 colon 8.42%
inactive: BT-549 breast 70.3% | MDA-MB-435 melanoma 65.2% | SW-620 colon 51.1% | MCF7 breast 50.7% | HCC-2998 colon 76.3% | KM12 colon 53.7%

CN(C)CCOc1nc2ccccc2c2c1-c1ccc(Cl)cc1C2=O
inactive: BT-549 breast 52.1%
active: MDA-MB-435 melanoma -41.6% | SW-620 colon -60.8% | MCF7 breast -38.7% | HCT-116 colon 1.69% | HCC-2998 colon -53.6% | KM12 colon -45.2%

Nc1c(C(=O)Nc2ccccc2)sc2nc3c(cc12)C(O)CCC3 (configuration not stated)
inactive: BT-549 breast 66% | SW-620 colon 29.6% | MCF7 breast 18.4% | HCT-116 colon 22% | HCC-2998 colon 17.9% | KM12 colon 25.8%
active: MDA-MB-435 melanoma -27.2%

O=C(c1cccs1)c1ccccc1Cc1ccccc1
inactive: BT-549 breast 106% | MDA-MB-435 melanoma 103% | SW-620 colon 104% | MCF7 breast 102% | HCT-116 colon 113% | HCC-2998 colon 114% | KM12 colon 104%

CC(C)(C)c1ccc(N2CSC(=S)N(c3ccc(C(C)(C)C)cc3)C2)cc1
inactive: BT-549 breast 98.9% | MDA-MB-435 melanoma 99.7% | SW-620 colon 106% | MCF7 breast 91.7% | HCT-116 colon 91.8% | HCC-2998 colon 96.4% | KM12 colon 96.7%

COc1ccc2c(c1)C(=O)c1c-2c(OCCN(C)C)nc2cc(OC)c(OC)cc12
inactive: BT-549 breast 89.9% | MDA-MB-435 melanoma 56.8% | SW-620 colon 38.6% | MCF7 breast 28.9% | HCT-116 colon 30% | HCC-2998 colon 63.2% | KM12 colon 54.1%

Cc1nc2oc3ccccc3c(=O)c2cc1C(=O)NCc1ccccc1
inactive: BT-549 breast 88% | MDA-MB-435 melanoma 65.3% | SW-620 colon 72.4% | MCF7 breast 43.8% | HCT-116 colon 59.8% | HCC-2998 colon 37.9% | KM12 colon 31.3%

Cc1cc(Cl)nc(N(CCCNc2ccnc3cc(Cl)ccc23)Cc2cccs2)n1
inactive: BT-549 breast 24.7% | SW-620 colon 11.8% | MCF7 breast 10.7% | KM12 colon 12.8%
active: MDA-MB-435 melanoma 3.55% | HCT-116 colon 3.08% | HCC-2998 colon 0.165%

COc1ccc(/C=C/C(C)=N/OCC(=O)O)cc1
inactive: BT-549 breast 98.6% | MDA-MB-435 melanoma 114% | SW-620 colon 107% | MCF7 breast 100% | HCT-116 colon 96.9% | HCC-2998 colon 105% | KM12 colon 106%

C=C(C(=O)c1ccccc1)C(NC(C)(C)C)c1ccccc1 (configuration not stated)
active: MDA-MB-435 melanoma 7.63% | SW-620 colon -19.7% | MCF7 breast 9.57% | HCT-116 colon -90.6% | HCC-2998 colon 1.14%
inactive: BT-549 breast 34.8% | KM12 colon 25.8%

Cc1ccc(NC(=O)Nc2cccnc2)cc1NC(=O)Nc1cccnc1
inactive: BT-549 breast 98.1% | MDA-MB-435 melanoma 73.9% | SW-620 colon 108% | MCF7 breast 81% | HCT-116 colon 90.2% | HCC-2998 colon 87.7% | KM12 colon 87.2%

COc1ccc(-c2nc3sccn3c2-c2nc3c([nH]2)C(=O)c2ccccc2C3=O)cc1
inactive: BT-549 breast 112% | MDA-MB-435 melanoma 95.9% | SW-620 colon 101% | MCF7 breast 83.8% | HCT-116 colon 91% | HCC-2998 colon 95.7% | KM12 colon 103%

COC(=O)c1c(-c2ccccc2)csc1NC(=O)c1c(-c2ccccc2)noc1C
inactive: BT-549 breast 59.2% | MDA-MB-435 melanoma 32.7% | SW-620 colon 19.4% | MCF7 breast 24.6% | HCC-2998 colon 63.5% | KM12 colon 27.9%
active: HCT-116 colon 6%

COc1cc(/C=C\c2cc(OC)c(OC)c(OC)c2)cc(NS(=O)(=O)c2ccc(Cl)cc2)c1OC
active: MDA-MB-435 melanoma -39.1%
inactive: BT-549 breast 40.6% | SW-620 colon 30.4% | MCF7 breast 26.5% | HCT-116 colon 14.7% | HCC-2998 colon 18.6% | KM12 colon 25.1%

Cc1ccc(CC#N)cc1C
inactive: BT-549 breast 124% | MDA-MB-435 melanoma 88.4% | SW-620 colon 109% | MCF7 breast 104% | HCT-116 colon 93% | HCC-2998 colon 103% | KM12 colon 94.7%

C[C@@H]1C=C2C(=O)O[C@@H]3CC[C@H](C1)[C@]23O
inactive: BT-549 breast 54.4% | MDA-MB-435 melanoma 57.7% | SW-620 colon 48.8% | MCF7 breast 36.8% | HCT-116 colon 48.7% | HCC-2998 colon 99.9% | KM12 colon 100%

COc1cc2cc3c(nc2cc1OC)CCN3Cc1ccc(NC(=O)Nc2cc(C(F)(F)F)cc(C(F)(F)F)c2)cc1
inactive: BT-549 breast 106% | MDA-MB-435 melanoma 76.4% | SW-620 colon 88.3% | MCF7 breast 49.3% | HCT-116 colon 66.7% | HCC-2998 colon 83.4% | KM12 colon 68.6%

C[C@]12CC[C@@H]3c4ccc(O)cc4C[C@@H](O)[C@H]3[C@@H]1CC[C@@H]2O
inactive: BT-549 breast 102% | MDA-MB-435 melanoma 95.8% | SW-620 colon 110% | MCF7 breast 115% | HCT-116 colon 105% | HCC-2998 colon 118% | KM12 colon 111%

CSC1=NCCCC1
inactive: BT-549 breast 108% | MDA-MB-435 melanoma 108% | SW-620 colon 114% | MCF7 breast 97.8% | HCT-116 colon 109% | HCC-2998 colon 115% | KM12 colon 113%

COC(=O)C1=NNC(=S)N(c2cc(C)[nH]n2)C(=O)C1
inactive: BT-549 breast 107% | MDA-MB-435 melanoma 99.4% | SW-620 colon 102% | MCF7 breast 96% | HCT-116 colon 99.2% | HCC-2998 colon 93.6% | KM12 colon 102%

Nc1ccc2cc(S(=O)(=O)O)cc(O)c2c1N=Nc1ccc(F)cc1
inactive: BT-549 breast 102% | MDA-MB-435 melanoma 113% | SW-620 colon 104% | MCF7 breast 111% | HCT-116 colon 93.4% | HCC-2998 colon 102% | KM12 colon 107%

ClCCOCCn1cnc2c(Cl)nc(Cl)nc21
inactive: BT-549 breast 102% | MDA-MB-435 melanoma 80.7% | SW-620 colon 47.6% | MCF7 breast 55.9% | KM12 colon 92.5%
active: HCT-116 colon -13.6% | HCC-2998 colon -90.2%

COc1ccc(C2=NN(C(=O)c3ccc(S(C)(=O)=O)cc3)C(c3ccc(OC)c(OC)c3)C2)c(OC)c1 (configuration not stated)
inactive: BT-549 breast 91.6% | MDA-MB-435 melanoma 108% | SW-620 colon 105% | MCF7 breast 98.7% | HCT-116 colon 82.7% | HCC-2998 colon 102% | KM12 colon 100%

Nc1nc(N=Nc2ccc(O)cc2)cc(=O)[nH]1
inactive: BT-549 breast 95.5% | MDA-MB-435 melanoma 98.3% | SW-620 colon 104% | MCF7 breast 101% | HCT-116 colon 112% | HCC-2998 colon 106% | KM12 colon 111%

Clc1cccc(-c2nc(-c3cccs3)no2)c1
inactive: BT-549 breast 111% | MDA-MB-435 melanoma 111% | SW-620 colon 106% | MCF7 breast 36.8% | HCT-116 colon 92.4% | HCC-2998 colon 32.9% | KM12 colon 92.4%

O=C(Nc1ccccc1)Nc1cccc(-n2cc(-c3ccncc3)c(-c3ccc(O)c(Cl)c3)n2)c1
inactive: BT-549 breast 67.1% | MDA-MB-435 melanoma 52.4% | SW-620 colon 50.8% | MCF7 breast 32.5% | HCT-116 colon 41.2% | HCC-2998 colon 44.2% | KM12 colon 32.6%

N#Cc1ncc(-c2cc(F)c(F)c(F)c2)c(NC2CCCCCC2)n1
inactive: BT-549 breast 100% | MDA-MB-435 melanoma 95.5% | SW-620 colon 92.8% | MCF7 breast 79.1% | HCT-116 colon 84.4% | HCC-2998 colon 91.9% | KM12 colon 78.7%

O=C1NC(=O)c2ncccc21
inactive: BT-549 breast 91.1% | MDA-MB-435 melanoma 100% | SW-620 colon 120% | MCF7 breast 95.5% | HCT-116 colon 102% | HCC-2998 colon 103% | KM12 colon 107%

COc1cc(-c2cc(/C=C3\C(=O)Nc4cc(Cl)ccc43)[nH]n2)cc(OC)c1OC
inactive: BT-549 breast 47.6% | SW-620 colon 41.4% | HCT-116 colon 14.2% | HCC-2998 colon 70%
active: MDA-MB-435 melanoma -0.685% | MCF7 breast -4.15% | KM12 colon 9.09%

O=C(Nc1ccc(CO)cc1)c1ccccc1Nc1ccnc(C(F)(F)F)c1
inactive: BT-549 breast 104% | MDA-MB-435 melanoma 106% | SW-620 colon 105% | MCF7 breast 97.1% | HCT-116 colon 101% | HCC-2998 colon 106% | KM12 colon 99.4%

COc1ccc(-c2cc(/C=C/C(=O)c3cc(OC)c(OC)c(OC)c3)[nH]n2)cc1OC
active: MDA-MB-435 melanoma 4.69% | SW-620 colon -65.6% | MCF7 breast -9.93% | HCT-116 colon -46.5% | HCC-2998 colon -75.7% | KM12 colon -61.6%
inactive: BT-549 breast 24%

COc1ccccc1/C=C/C(=O)c1ccccc1
inactive: BT-549 breast 88.4% | MDA-MB-435 melanoma 70.7% | SW-620 colon 14.9% | MCF7 breast 32.2% | HCT-116 colon 55.3% | HCC-2998 colon 101% | KM12 colon 27.9%
